# From PubChem
# Pf growth 96h: P. falciparum growth inhibition at 96 hours; P. falciparum luciferase reporter growth, 96 h; Potency, µM (top dose mostly 28.7 µM), inactives show at the highest dose activity change, negative = inhibition, actives largely listed as inhibitors; 320,000 tested, 6.9% active; AID 504834; note: potency is the fitted concentration of half-maximal effect; % is set by controls: 0 for no effect and ±100 for the full control effect
#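 Parasite growth measured via integrated firefly luciferase reporter in P. falciparum. Infected erythrocytes at 2% hematocrit, 0.05% parasitemia final were treated 96 hours at 37 C under 5% CO2, and luminescence was read.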
# Shiga inhibitor: inhibitors of Shiga toxin in Vero cells; Vero cells, Shiga toxin protein synthesis inhibition reporter; inhibition, % at 38.7 µM; 290,000 tested, 9.2% active; AID 2315; in the data active = inhibition mostly above about 28%, no sharp cut-off; inactive = mostly below about 43%; note: 0% is about no effect
# Cycloheximide cs: counter-screen hit for Shiga toxin inhibitors, cycloheximide; cell reporter, cycloheximide protein synthesis inhibition counterscreen; AID 2314; 300,000 tested, 12% active; max response, %; in the data active = max response mostly above about 13%, no sharp cut-off; inactive = mostly below about 14%; note: read at 38.3 µM for the half of the compounds with a filed dose; 0% is about no effect
# LmPK inhibitor: inhibitors of Leishmania mexicana pyruvate kinase. Potency, µM (top dose mostly 57.5 µM), for inactives: top-dose activity change, negative = inhibition, most hits filed as inhibitors. purified LmPK, Kinase-Glo ATP luminescence, 1 h. Q27686. AID 1721. 290,000 tested, 0.37% active; note: potency is the fitted concentration of half-maximal effect; % is set by controls: 0 for no effect and ±100 for the full control effect
# Target sequence (Q27686 whole entry, looked up): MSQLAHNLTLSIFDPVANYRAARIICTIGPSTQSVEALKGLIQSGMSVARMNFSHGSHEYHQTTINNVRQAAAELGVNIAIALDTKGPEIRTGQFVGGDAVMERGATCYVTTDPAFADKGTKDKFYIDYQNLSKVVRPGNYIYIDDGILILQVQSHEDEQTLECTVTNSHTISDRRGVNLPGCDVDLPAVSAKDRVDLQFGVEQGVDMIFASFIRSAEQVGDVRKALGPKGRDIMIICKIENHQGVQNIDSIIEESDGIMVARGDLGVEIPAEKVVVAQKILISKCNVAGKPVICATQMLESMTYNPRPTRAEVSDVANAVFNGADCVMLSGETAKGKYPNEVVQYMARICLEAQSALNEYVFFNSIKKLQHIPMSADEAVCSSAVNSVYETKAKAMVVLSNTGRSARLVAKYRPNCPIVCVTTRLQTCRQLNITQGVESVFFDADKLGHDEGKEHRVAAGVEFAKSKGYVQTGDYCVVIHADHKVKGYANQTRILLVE
#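 ATP generated from ADP (0.1 mM) and PEP (0.5 mM) by 0.1 nM LmPK over 1 h at room temperature (pH 7.2 imidazole buffer) was detected by coupled luciferase luminescence. Values were normalized to uninhibited and no-enzyme wells.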
# Pf growth 48h: inhibits P. falciparum growth in the first generation, 48 h | P. falciparum luciferase growth in erythrocytes, 48 h | Potency, µM (titrated, usually from 28.7 µM), for inactives: top-dose activity change, negative = inhibition, usual class: inhibitors | 310,000 tested, 5.9% active; note: potency is the fitted concentration of half-maximal effect; % is set by controls: 0 for no effect and ±100 for the full control effect
#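 Growth was read as firefly luciferase luminescence after a 48 h, 37 C, 5% CO2 exposure of compounds to reporter-bearing P. falciparum cultures (0.1% parasitemia, 2% hematocrit final) in Albumax-supplemented RPMI 1640.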
# * marks the source's active call; other numbers are inactive results; i = inactive; ? = inconclusive; / = no result given; [ ] = remark or other dose. Shown are actives, neighbours in structure and some others; about 22% of the full set was active somewhere. Unless noted, calls come from the whole dose curve; as a rule, active = well fitted inhibition curve with a large enough effect; inconclusive = small, poorly fitted or top-dose-only effect, or another doubt; inactive = no such curve, though single readings can be large or run the other way.
SMILES,Pf growth 96h,Shiga inhibitor,Cycloheximide cs,LmPK inhibitor,Pf growth 48h
c1ccc(-c2nc3ccccc3[nH]2)nc1,138%,117*,72*,?,133%
O=C(c1ccccc1)c1c[nH]c2cc3c(cc2c1=O)OCCO3,15µM*,45*,17*,-7%,46%
COCCNC(=O)c1cc2sc3ccccc3c2s1,24%,89*,58*,0%,78%
COc1ccc(OCCSc2nc(C)nc3ccccc23)cc1,-17%,31,43*,3%,?
CC(=O)N1CCN(Cc2nc3cc(NC(=O)COc4cccc(C)c4)ccc3n2C)CC1,26%,-12,-1,-1%,-29%
CCOC(=O)c1cccc(C2=CC(=O)C[C@H](c3ccc(OC)c(OC)c3)C2)c1,?,/,/,/,10µM*
O=C(O)CN1C(=O)/C(=C\c2cc(Br)ccc2OCc2ccc(Cl)cc2)SC1=S,10µM*,37,7,6%,19%
O=C(c1ccccc1)C(O)c1ccccc1 (configuration not stated),9.5µM*,/,/,/,?
CC(C)=NOC(=O)c1ccc(-c2ccccc2)cc1,?,30,9,-14%,?
O=S(=O)(c1ccc2c(c1)OCCO2)C1CCN(S(=O)(=O)c2c(F)cccc2F)CC1,/,24,5,/,/
Cc1nc(-c2cc(-c3ccc(Cl)cc3)no2)cs1,366%,83*,52*,-7%,285%
O=C(CN1C(=O)NC2(CCCC2)C1=O)OCc1c(F)cccc1Cl,34%,/,/,/,16%
CC(C)CCN1CCN(Cc2ccon2)CC1CCO (configuration not stated),4%,-10,1,4%,27%
COc1cccc(NC(=O)CN(C)C(=O)C(Sc2ccccc2)c2ccccc2)c1 (configuration not stated),1%,/,/,/,?
CCN(CC)S(=O)(=O)c1ccc(NC(=O)CSc2nnc(-c3cccc(OC)c3)n2C)cc1,?,-1,-1,0%,10µM*
O=C(c1cc(-c2ccc(Cl)cc2)n[nH]1)N1CCN(C(=O)c2ccco2)CC1,?,6,5,-2%,13%
CC1CC(C)(C)CC2(C1)NC(=O)N(CC(=O)N1CCN(Cc3ccc(C#N)cc3)CC1)C2=O (configuration not stated),2%,/,/,/,-28%
CC(C)C[C@H](N)c1nnc(S(=O)(=O)Cc2ccc(F)cc2)o1,?,71,42*,5%,0%
CCC[N+]1(CC#CC(O)(c2ccccc2)C2CCCCC2)CCCCC1 (configuration not stated),-22%,-4,1,-6%,1.7µM*
O=C(/C=C/c1ccc(F)cc1)N1CCCN(C(=O)/C=C/c2ccc(F)cc2)CC1,-21%,1,5,9%,-6%
Cc1nc2c(-c3ccccc3)c(C)nn2c(SCC(N)=O)c1Cc1ccccc1,?,8,-2,2%,?
Cc1cccc(C(=O)O/N=C(/c2ccccc2)c2ccncc2)c1,?,6,13,0%,7%
COc1cccc(-c2cc(C(=O)Nc3cc(C)n(Cc4ccc(Cl)cc4)n3)no2)c1,22%,-2,0,-9%,10µM*
O=P(O)(COc1ccccc1)COc1ccccc1,13µM*,-4,-2,-2%,7%
CCOc1ccc(Cl)cc1S(=O)(=O)N1CCC(C(=O)NC2CC2)CC1,-1%,2,-7,-2%,?
SMILES,Pf growth 96h,Shiga inhibitor,Cycloheximide cs,LmPK inhibitor,Pf growth 48h
Cc1occc1C(=O)Nc1ccc(Br)cc1F,112%,52*,51*,-14%,/
COc1ccc(CNC(=O)CSc2nnc3c(n2)[nH]c2ccc(F)cc23)cc1,-4%,-2,-9,1%,2%
O=C(NCc1ccco1)c1cnc2ccccn2c1=O,-9%,-6,2,1%,19%
Cc1cnc(CN(C)C(=O)c2ccc3oc(Cc4ccccc4)nc3c2)[nH]1,4.7µM*,-3,13,0%,-19%
Cc1cc(C)nc(NC(=O)/C=C/c2ccccc2Cl)c1,49%,32*,30*,-12%,-12%
Cc1ccc(NC(=O)CN(C)C(=O)c2nn(C)c(=O)c3ccccc23)cc1,33%,-3,-2,-2%,1%
CC(=O)N1CCc2cc(S(=O)(=O)CCC(=O)N(C)Cc3ccco3)ccc21,8%,-20,10,-2%,-22%
COc1ccc(/C=N/NC(=O)c2ccc(NC(=O)c3cccc([N+](=O)[O-])c3)cc2)c(OC)c1,40%,20,13,2%,?
Cc1cc(Nc2ccc(C(=O)O)cc2)nc(N)n1,22%,/,-3,0%,1%
CN(C)c1ccc(/C=N/NC(=O)C(O)(c2ccccc2)c2ccccc2)o1,-4%,-8,1,2%,?
Cc1ccc(N(C(=O)c2snc(C(N)=O)c2N)C(C(=O)NCc2ccccc2)c2ccncc2)c(C)c1 (configuration not stated),16%,-16,1,-2%,?
C/C(Cc1ccccc1)=N\NC(=O)CNC(=O)c1ccc(Cl)cc1Cl,34%,25,15,5%,20%
O=C1c2ccccc2N2C(=O)c3ccccc3C2N1Cc1ccccc1 (configuration not stated),?,-5,-4,1%,?
O=C(COc1cccc(Cl)c1)Nc1nc(-c2ccc(S(=O)(=O)N3CCOCC3)cc2)cs1,9.3µM*,8,-2,3%,8.3µM*
COc1ccc(/C=C2\CN(Cc3ccccc3)C/C(=C\c3ccc(OC)c(O)c3)C2=O)cc1O,3.7µM*,-5,14*,-2%,3.3µM*
COC(=O)C1=C(c2ccc(OCc3ccccc3)cc2)C[C@@H]2CC[C@H]1N2C(=O)NCc1cccc(OC)c1,?,/,/,/,3.7µM*
CNCCCC1c2ccccc2C=Cc2ccccc21,12µM*,-17,-4,5%,?
CCOC(=O)c1c(S(=O)(=O)NCC(=O)Nc2ccccc2F)c(C)n(C)c1C,?,16,-5,2%,2%
C=CCNc1nc(N2CCOCC2)nc(N2CCOCC2)n1,13µM*,13,6,1%,-14%
CC(O)CNc1ccc(-c2n[nH]c(=O)c3ccccc23)cc1[N+](=O)[O-] (configuration not stated),52%,-17,22*,10%,0%
O=C(O)CN1C(=O)/C(=C\c2cccc(OCc3ccccc3)c2)SC1=S,15µM*,/,1,4%,14%
COc1ccc(C(=O)Nc2ccc(NC(=O)CSc3nnc(-c4ccncc4)n3C)cc2)cc1,?,12,-1,-2%,5%
CC1CCC(NC(=O)COC(=O)c2ccco2)CC1 (configuration not stated),5%,/,/,/,-18%
